Assay outcomes (PubChem BioAssay)
FAS TE block – blocks the thioesterase domain of human fatty acid synthase | 360,000 tested, 0.67% active | recombinant FAS-TE, OMFH fluorogenic substrate, fluorescence endpoint | P49327 | inhibition, % at 15 µM | AID 602261;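 active = compounds whose normalised, plate-corrected inhibition of enzyme fluorescence in the single-dose primary screen is 50% or more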;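 note: 0% = DMSO with enzyme and 100% = substrate without enzyme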
Neddylation inh – cullin neddylation inhibition; calls only at 25 µM; TR-FRET cullin neddylation, biochemical; 360,000 tested, 0.58% active; AID 651699; P61081+Q13564; in the data active = inhibition above about 36%
proKLK7 act – activates the human kallikrein-7 zymogen | P49862 | purified proKLK7, EDANS-DABCYL substrate fluorescence; 100% is mature enzyme control, 0% vehicle | activation, % at 7 µM | 370,000 tested, 0.9% active;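 active = activation above the mean of all tested compounds plus 3 SD, computed per campaign excluding outliers beyond control limits, cut at about 13% in these data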
PfGluPho inh – PfG6PD (Plasmodium falciparum) enzyme inhibition; PfGluPho enzyme, NADPH resazurin-diaphorase fluorescence; inhibition, % at 20 µM; 350,000 tested, 0.78% active; AID 504690;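 active = inhibition reaching at least a set limit at 20 µM in the primary screen, cut at about 59% in these data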;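 note: 0% = DMSO wells with substrate and 100% = DMSO wells lacking glucose-6-phosphate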
proKLK7 act conf – confirmation of human kallikrein-7 zymogen activators. shares compounds with proKLK7 act. purified proKLK7, EDANS-DABCYL substrate fluorescence; scaled: vehicle 0, mature enzyme 100. activation, % at 7 µM. 3,200 tested, 68% active. AID 686949;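 active = activation, as change over the incubation, above the mean of all tested compounds plus 3 SD, cut at about 13% in these data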
EDANS-DABCYL int – fluorescence interference counter-screen for KLK7 activators | shares compounds with proKLK7 act | EDANS-DABCYL substrate fluorescence interference, no enzyme, 4 h; solvent 0%, active enzyme control 100% | activation, % at 7 µM | 3,200 tested, 80% active | AID 686952;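 active = activation above the all-compound mean plus 3 SD, ignoring values outside control-based bounds, cut at about 4.8% in these data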;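 note: value is the 4 h activation minus the activation read at time zero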
EDANS interf – EDANS fluorescence interference in dose response, no enzyme. EDANS-DABCYL peptide fluorescence interference. shares compounds with proKLK7 act. 250 tested, 20% active. EC50, µM;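 active = compounds that raise the fluorescence signal in this interference counterscreen, with EC50 at or below 10 µM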;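 note: intact quenched peptide substrate alone read at 355 nm excitation and 520 nm emission; signal is fluorescence gain from T0 to T4 after four hours at room temperature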
* = called active by the depositor; i = inactive; · = no result shown; + = active, no number. Rows were chosen to be rich in hits. Some 2.7% of all compounds tested hit in one or more screens of this group.

SMILES | FAS TE block | Neddylation inh | proKLK7 act | PfGluPho inh | proKLK7 act conf | EDANS-DABCYL int | others
CCN(CC)CCCNc1cc(C(F)(F)F)c(C#N)c2nc3ccccc3n12 | -12 | · | 53* | 14 | -7 | -11
O=C(NCc1ccc(F)cc1)C(c1ccccc1)c1ccccc1 | 15 | i | 0 | 0 | · | ·
COC(=O)Cc1c(C)c2ccc(O)c(CNCc3ccc(OC)c(OC)c3)c2oc1=O | -3 | · | 63* | -13 | 77* | 65* | EDANS interf=>70
Nc1ccc(Cl)cc1C(=O)OCC(=O)NC1CCS(=O)(=O)C1 (stereo unspecified) | -4 | · | 14* | 5 | 23* | 19* | EDANS interf=i
CS(=O)(=O)N1CCC[C@]2(CC[C@@H](CCC#N)O2)C1 | · | · | 0 | · | · | ·
Cc1cccc(C2Nc3ccccc3C(=O)N2c2ccccc2)n1 (stereo unspecified) | -3 | · | 19* | -2 | 40* | 43*
O=C(NNc1ccc([N+](=O)[O-])cn1)Nc1ccc(N=Nc2ccccc2)cc1 | 6 | i | 0 | 28 | · | ·
CCOC(=O)CC(=O)Nc1cc2ccc(OC)c(OC)c2cc1C(=O)OCC | -8 | · | 16* | 6 | -24 | -25
Cc1cc(=O)oc2c3c(cc(OCC(=O)NCc4ccncc4)c12)OC(C)(C)CC3 | -4 | · | 23* | 7 | 37* | 0 | EDANS interf=>70
COc1ccc(-c2nc3ccc(C(=O)NCC(OC)OC)cc3nc2-c2ccc(OC)cc2)cc1 | 15 | i | -22 | 9 | · | ·
Cc1cccc(C(=O)OCC(=O)N2c3ccccc3CC2C)c1C (stereo unspecified) | 26 | i | 1 | 24 | · | ·
Cc1ccc(-c2nc3ccccn3c2Nc2ccccc2)o1 | -3 | · | 28* | -2 | 63* | 68*
COc1c2ccccc2nc2ccccc12 | -3 | · | 7 | -5 | · | ·
COCCNc1oc(/C=C/c2ccccc2)nc1C#N | -2 | i | 106* | 17 | 71* | 76*
Cc1ccccc1NC(=O)c1c(C)[nH]c(=S)c(C#N)c1-c1ccco1 | -10 | i | -1 | 42 | · | ·
COc1ccc(/C=N/NC(=O)c2cc(-c3ccc(C)cc3C)nc3ccccc23)cc1COC(C)=O | 39 | · | -3 | -18 | · | ·
COc1cccc2[nH]c3c(=O)n(CCN(C)C)cnc3c12 | -1 | · | 49* | -8 | 15* | 14*
CCOC(=O)C[n+]1ccc2c([nH]c3ccccc32)c1C | -7 | · | 36* | -15 | 47* | 72*
Cc1c(C)c2cc(Cl)c(O)c(CN3CCCC(C)C3)c2oc1=O (stereo unspecified) | 0 | · | 42* | -1 | 69* | 73*
Cc1ccccc1Cn1cc(CN2[C@@H](CC(C)C)COc3cccc(F)c3S2(=O)=O)nn1 | · | · | 0 | · | · | ·
COc1ccc(NC(=O)NC2CCN(S(=O)(=O)c3ccc(F)cc3)CC2)cc1OC | · | · | 1 | · | · | ·
CCOC(=O)c1nc2nc(-c3cccs3)cc(C(F)(F)F)n2n1 | -8 | · | 62* | -7 | 65* | 62*
Cc1c(CC(=O)N2CCN(C(=O)C3COc4ccccc4O3)CC2)c(=O)oc2cc(O)ccc12 (stereo unspecified) | -3 | i | 58* | 6 | 74* | 75*
CC(OC(=O)C1=COCCO1)C(=O)NC1CCCC(C)C1C (stereo unspecified) | -3 | i | 0 | 4 | · | ·
COC(=O)c1ccc2c(c1)C(C)(C)C(/C=C/c1ccccc1O)=[N+]2C | -8 | · | 32* | 14 | 1 | 0
SMILES | FAS TE block | Neddylation inh | proKLK7 act | PfGluPho inh | proKLK7 act conf | EDANS-DABCYL int | others
Clc1ccc(-c2cnc3cccnn23)cc1 | -2 | · | 32* | · | 37* | 22* | EDANS interf=>70
CCCCNS(=O)(=O)/C=C/c1cc(C)ccc1CNC(=O)OC(C)(C)C | · | · | 1 | · | · | ·
COc1ccc2oc(-c3ccco3)cc(=O)c2c1 | 0 | · | 57* | 6 | 74* | 71*
CCN(CC)CCNC(=O)c1cc2c(s1)-c1ccccc1SC2 | -5 | · | 76* | -4 | 57* | 55*
CNC(=S)NNC(=O)c1cccn(Cc2cccc(C(F)(F)F)c2)c1=O | -1 | i | 28* | 7 | 89* | 84*
COCCNC(=O)C1(C)CCN(C(=O)c2cccc(C)c2C)C1 (stereo unspecified) | -10 | i | 1 | · | · | ·
COc1ccc2c(c1)c1ncn(CCCN3CCOCC3)c(=O)c1n2C | -7 | · | 15* | -6 | 11 | 20*
CCN(CC)CCCNc1oc(-c2cccc(Cl)c2)nc1C#N | -6 | · | 41* | 5 | 9 | 18*
O=C1c2cccc3cccc(c23)C(=O)N1c1ccccc1Cl | 11 | i | 46* | 16 | 26* | 22*
COc1ccc(CN2C(=O)CSCCC2(C)c2nnnn2-c2c(C)cccc2C)cc1 (stereo unspecified) | · | · | 0 | · | · | ·
CCOC(=O)[C@H](Cc1ccccc1)NC(=O)[C@H]1C[C@@]2(N3CCCCC3)c3ccccc3N(C(=O)OC(C)(C)C)[C@H]2N1C(=O)OC(C)(C)C | · | · | -1 | · | · | ·
COc1ccc(-c2cnc3cccnn23)cn1 | -9 | · | 39* | · | 27* | 38*
CCn1cc(C2C(C(=O)Nc3cc(C)ccn3)=C(C)NC3=C2C(=O)CC(C)(C)C3)c(C)n1 (stereo unspecified) | -8 | · | 20* | -13 | 8 | 15*
COc1cccc(CCNS(=O)(=O)c2c(C)n[nH]c2C)c1 | · | · | 0 | · | · | ·
O=C(N/N=C/c1cc(Br)ccc1O)C(c1ccncc1)N1CCOCC1 (stereo unspecified) | 43 | + | -71 | -30 | · | ·
COc1ccccc1N1CCN(C(c2cccs2)C(C)NC(=O)c2ccco2)CC1 (stereo unspecified) | -1 | i | 0 | -2 | · | ·
CCOC(=O)c1ccccc1NC1CC(=O)N(c2ccccc2C)C1=O (stereo unspecified) | 13 | · | 193* | 1 | 169* | 161*
Cc1cc(NC(=O)CSc2nc3cc(Cl)ccc3s2)no1 | -4 | i | -1 | -8 | · | ·
Cc1cc(C)c2c(N)c(C(=O)Nc3ccccc3Br)sc2n1 | 4 | · | 179* | -7 | 124* | 56*
CCOC(=O)c1cc(-c2cc3ccccc3o2)nc2c1c(=O)[nH]c(=O)n2CCOC | 1 | i | 19* | -12 | -447 | -484
CN(C)c1ccccc1-c1cc(NC=O)c2ncc(-c3cccc(C(F)(F)F)c3)n2c1 | -160 | i | 107* | · | 178* | 144*
COc1ccc(CNC(=O)C[C@H]2C[C@H](C(=O)N3CCOCC3)[C@@]3(C)c4[nH]c5cc(-c6ccco6)ccc5c4CCN3C2=O)cc1OC | -3 | · | 100* | 16 | 57* | 64*
